# Assay results taken from the supplement of paper PMC10849652.
# About 7,900 targets were measured; listed, in parts, are those with a hit and a random draw of the rest. About 0.6% of all pairs of compound and target were hits. A number with no mark means an inactive call.
# How the values were obtained:
# Assay in all cases: log2 fold change, soluble protein after heating vs DMSO (PISA); higher = thermal stabilisation; K562 cells, 10 uM, 30 min; active = over 0.2 and 3.5 SD of the protein, either way, in both replicates (recomputed)
# [1] = compound: CS(=O)(=O)c1ccc(-c2cnc(N)c(C(=O)Nc3ccccc3)n2)cc1
# Procedure, shortened: (§1)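 K562 cells at 2×10^6 cells/mL were treated for 30 min with 10 μM compound, and aliquots were heated for 3 min over 48°C-58°C before pooling. Extraction used PBS with 0.5% NP-40 at 4°C, and soluble protein was the supernatant after 21,000xg for 90 min, measured by TMTpro 16plex LC-MS/MS with channel sums equalised. Thermal stability values, relative to control samples and from duplicates, are log2 fold changes.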
# [2] = compound: C[C@@H](Oc1cc(-c2cnn(C3CCNCC3)c2)cnc1N)c1c(Cl)ccc(F)c1Cl [crizotinib]
# Procedure, shortened: as §1
# [3] = compound: C[C@@H]1COCCN1C2=NC(=NC(=C2)C3(CC3)S(=O)(=O)C)C4=C5C=CNC5=CC=C4
# Procedure, shortened: as §1
# [4] = compound: C[C@H](C1=CC=C(C=C1)C(=O)NC2=C3C=CNC3=NC=C2)N
# Procedure, shortened: as §1
# [5] = compound: C[C@H](Nc1ncnc2nc[nH]c12)c1cc2cccc(Cl)c2c(=O)n1-c1ccccc1 [duvelisib]
# Procedure, shortened: as §1
# [6] = compound: Cc1cc(Nc2cc(CN3CCOCC3)c3nc(C)c(Cc4ccc(Cl)cc4F)n3n2)n[nH]1 [gandotinib]
# Procedure, shortened: as §1
# [7] = compound: Cc1cc(Nc2cc(N3CCN(C)CC3)nc(Sc3ccc(NC(=O)C4CC4)cc3)n2)n[nH]1 [tozasertib]
# Procedure, shortened: as §1
# [8] = compound: Cc1cc(SCc2sc(-c3ccc(C(F)(F)F)cc3)nc2C)ccc1OCC(=O)O
# Procedure, shortened: as §1
# [9] = compound: Cc1ccc(-n2nc(C(C)(C)C)cc2NC(=O)Nc2ccc(OCCN3CCOCC3)c3ccccc23)cc1 [doramapimod]
# Procedure, shortened: as §1
# [10] = compound: Cc1ccc(C(=O)N(CCCN)[C@@H](c2nc3cc(Cl)ccc3c(=O)n2Cc2ccccc2)C(C)C)cc1 [ispinesib]
# Procedure, shortened: as §1
# UniProt O75494, sequence (O75494 whole entry, looked up): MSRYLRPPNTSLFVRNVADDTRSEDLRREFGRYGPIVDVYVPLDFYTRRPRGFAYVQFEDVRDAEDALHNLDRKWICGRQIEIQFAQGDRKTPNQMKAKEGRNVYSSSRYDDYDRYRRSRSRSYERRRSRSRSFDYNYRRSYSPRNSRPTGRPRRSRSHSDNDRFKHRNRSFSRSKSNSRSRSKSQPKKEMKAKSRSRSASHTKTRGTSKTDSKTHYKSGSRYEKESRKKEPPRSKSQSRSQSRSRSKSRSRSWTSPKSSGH
# UniProt O94901, sequence (O94901 whole entry, looked up): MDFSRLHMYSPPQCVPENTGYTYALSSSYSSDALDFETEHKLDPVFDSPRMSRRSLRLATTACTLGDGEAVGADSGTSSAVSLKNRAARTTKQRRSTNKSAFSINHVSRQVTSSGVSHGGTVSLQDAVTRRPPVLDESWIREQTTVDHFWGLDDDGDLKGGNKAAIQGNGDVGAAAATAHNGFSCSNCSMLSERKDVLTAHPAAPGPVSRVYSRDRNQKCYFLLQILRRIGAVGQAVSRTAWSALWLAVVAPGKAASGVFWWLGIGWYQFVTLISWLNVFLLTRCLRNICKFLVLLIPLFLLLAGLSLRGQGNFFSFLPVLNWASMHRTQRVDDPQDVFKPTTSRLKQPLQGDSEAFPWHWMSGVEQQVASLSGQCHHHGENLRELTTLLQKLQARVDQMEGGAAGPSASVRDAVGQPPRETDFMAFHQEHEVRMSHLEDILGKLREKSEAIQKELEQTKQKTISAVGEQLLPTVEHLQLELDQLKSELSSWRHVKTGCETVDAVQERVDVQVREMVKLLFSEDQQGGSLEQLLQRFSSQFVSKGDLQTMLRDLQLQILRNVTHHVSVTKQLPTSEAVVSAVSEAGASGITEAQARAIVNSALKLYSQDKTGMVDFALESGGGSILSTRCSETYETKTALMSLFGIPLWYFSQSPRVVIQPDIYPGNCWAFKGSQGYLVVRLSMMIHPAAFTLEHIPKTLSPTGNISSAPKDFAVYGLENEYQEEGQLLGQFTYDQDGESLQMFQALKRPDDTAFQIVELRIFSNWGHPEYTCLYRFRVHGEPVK
# UniProt Q8WU79, sequence (Q8WU79 whole entry, looked up): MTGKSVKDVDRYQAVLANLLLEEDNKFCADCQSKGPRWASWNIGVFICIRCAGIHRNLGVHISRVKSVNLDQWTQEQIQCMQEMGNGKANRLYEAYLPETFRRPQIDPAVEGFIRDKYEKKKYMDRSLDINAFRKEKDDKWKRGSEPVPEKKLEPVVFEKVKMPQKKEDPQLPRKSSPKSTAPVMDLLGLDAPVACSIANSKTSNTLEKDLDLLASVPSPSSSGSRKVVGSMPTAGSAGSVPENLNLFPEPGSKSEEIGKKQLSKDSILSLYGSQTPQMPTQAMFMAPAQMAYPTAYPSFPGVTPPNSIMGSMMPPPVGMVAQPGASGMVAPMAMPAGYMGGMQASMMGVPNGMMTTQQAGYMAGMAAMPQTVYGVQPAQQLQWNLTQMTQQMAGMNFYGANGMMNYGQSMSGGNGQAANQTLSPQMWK
# UniProt Q16629, sequence (Q16629 whole entry, looked up): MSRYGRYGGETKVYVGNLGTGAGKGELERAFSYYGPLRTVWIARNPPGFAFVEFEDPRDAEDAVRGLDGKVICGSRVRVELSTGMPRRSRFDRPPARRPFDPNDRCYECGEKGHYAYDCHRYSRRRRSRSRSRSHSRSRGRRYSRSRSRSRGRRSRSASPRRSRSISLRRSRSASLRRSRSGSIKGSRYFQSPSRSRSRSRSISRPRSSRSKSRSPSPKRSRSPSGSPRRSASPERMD
# UniProt Q13428, sequence (Q13428 whole entry, looked up): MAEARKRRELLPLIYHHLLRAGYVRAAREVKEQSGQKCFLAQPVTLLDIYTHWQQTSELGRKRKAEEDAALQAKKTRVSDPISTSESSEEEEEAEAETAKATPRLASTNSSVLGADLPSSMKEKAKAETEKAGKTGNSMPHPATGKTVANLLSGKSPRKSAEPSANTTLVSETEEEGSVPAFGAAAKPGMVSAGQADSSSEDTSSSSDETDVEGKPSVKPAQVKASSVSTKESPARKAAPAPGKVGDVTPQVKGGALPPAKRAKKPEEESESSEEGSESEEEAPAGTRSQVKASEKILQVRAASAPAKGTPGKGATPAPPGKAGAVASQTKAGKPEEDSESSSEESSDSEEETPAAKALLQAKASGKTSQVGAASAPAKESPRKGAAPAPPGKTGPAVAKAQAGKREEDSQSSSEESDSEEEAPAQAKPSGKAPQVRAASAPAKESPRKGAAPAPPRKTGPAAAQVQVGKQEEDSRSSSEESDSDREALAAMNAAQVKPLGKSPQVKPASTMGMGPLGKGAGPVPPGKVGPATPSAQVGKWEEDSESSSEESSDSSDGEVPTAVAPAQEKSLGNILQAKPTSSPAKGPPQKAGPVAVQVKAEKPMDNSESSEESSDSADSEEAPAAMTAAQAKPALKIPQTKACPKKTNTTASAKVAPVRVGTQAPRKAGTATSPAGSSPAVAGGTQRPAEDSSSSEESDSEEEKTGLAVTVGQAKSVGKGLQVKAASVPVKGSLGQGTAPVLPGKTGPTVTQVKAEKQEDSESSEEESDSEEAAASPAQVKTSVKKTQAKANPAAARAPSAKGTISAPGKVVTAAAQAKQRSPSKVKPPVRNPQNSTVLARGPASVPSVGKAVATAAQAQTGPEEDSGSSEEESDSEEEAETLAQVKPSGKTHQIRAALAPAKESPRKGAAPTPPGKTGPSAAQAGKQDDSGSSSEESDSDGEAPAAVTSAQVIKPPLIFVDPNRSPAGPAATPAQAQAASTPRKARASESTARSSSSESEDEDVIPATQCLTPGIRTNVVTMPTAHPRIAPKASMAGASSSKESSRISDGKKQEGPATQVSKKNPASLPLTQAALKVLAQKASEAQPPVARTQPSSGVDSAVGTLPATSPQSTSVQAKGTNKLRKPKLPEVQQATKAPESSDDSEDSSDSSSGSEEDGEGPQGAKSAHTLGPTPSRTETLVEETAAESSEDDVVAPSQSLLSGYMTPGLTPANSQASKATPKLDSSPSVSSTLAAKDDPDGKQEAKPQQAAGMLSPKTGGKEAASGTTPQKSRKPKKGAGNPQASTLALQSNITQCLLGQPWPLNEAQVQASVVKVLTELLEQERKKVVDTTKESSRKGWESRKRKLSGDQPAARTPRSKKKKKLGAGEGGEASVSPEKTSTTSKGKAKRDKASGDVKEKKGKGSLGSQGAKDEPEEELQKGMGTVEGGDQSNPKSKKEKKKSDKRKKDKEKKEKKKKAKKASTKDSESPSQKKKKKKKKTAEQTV
# UniProt Q96BZ9, sequence (Q96BZ9 whole entry, looked up): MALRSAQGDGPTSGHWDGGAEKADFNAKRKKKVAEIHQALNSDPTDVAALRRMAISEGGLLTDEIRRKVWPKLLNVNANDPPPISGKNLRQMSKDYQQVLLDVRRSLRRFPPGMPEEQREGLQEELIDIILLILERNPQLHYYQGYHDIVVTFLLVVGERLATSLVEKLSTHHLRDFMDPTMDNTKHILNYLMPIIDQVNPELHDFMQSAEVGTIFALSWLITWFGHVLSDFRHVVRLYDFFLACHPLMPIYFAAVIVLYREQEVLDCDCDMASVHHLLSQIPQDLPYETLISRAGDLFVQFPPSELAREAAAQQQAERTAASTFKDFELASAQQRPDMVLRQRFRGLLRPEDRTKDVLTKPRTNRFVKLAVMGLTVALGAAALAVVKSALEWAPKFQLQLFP
# UniProt Q9NVC3, sequence (Q9NVC3 whole entry, looked up): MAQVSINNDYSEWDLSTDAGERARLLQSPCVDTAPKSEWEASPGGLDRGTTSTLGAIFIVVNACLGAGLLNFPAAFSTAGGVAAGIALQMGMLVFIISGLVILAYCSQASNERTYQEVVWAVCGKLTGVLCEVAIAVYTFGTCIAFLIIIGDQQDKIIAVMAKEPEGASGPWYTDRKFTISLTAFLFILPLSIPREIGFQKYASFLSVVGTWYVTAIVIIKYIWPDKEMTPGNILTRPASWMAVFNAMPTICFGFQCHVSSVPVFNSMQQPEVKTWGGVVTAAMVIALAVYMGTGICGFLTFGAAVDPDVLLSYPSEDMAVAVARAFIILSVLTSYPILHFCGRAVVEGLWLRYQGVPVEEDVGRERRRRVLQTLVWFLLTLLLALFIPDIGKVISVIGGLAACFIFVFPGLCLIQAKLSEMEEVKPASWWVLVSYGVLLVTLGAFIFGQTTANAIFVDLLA
# UniProt Q8TC07, sequence (Q8TC07 whole entry, looked up): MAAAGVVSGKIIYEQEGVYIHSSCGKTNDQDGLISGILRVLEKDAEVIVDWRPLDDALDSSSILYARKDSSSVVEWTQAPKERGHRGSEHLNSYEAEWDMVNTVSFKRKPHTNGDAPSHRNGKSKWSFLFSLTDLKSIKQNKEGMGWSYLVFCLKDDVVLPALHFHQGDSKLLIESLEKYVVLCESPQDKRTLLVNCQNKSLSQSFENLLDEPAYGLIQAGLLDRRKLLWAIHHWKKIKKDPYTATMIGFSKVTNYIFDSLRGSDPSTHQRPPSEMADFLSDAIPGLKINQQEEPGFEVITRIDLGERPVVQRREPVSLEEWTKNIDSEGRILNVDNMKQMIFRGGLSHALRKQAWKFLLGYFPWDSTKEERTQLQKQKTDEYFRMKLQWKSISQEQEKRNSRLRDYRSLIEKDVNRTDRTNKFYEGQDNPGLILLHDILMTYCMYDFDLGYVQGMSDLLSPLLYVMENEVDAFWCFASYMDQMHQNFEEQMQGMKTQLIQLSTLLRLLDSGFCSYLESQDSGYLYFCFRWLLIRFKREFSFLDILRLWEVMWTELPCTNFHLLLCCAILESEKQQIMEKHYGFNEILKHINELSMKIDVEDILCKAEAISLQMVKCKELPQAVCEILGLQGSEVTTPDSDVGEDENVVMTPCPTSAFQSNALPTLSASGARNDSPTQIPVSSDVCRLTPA
# UniProt P08579, sequence (P08579 whole entry, looked up): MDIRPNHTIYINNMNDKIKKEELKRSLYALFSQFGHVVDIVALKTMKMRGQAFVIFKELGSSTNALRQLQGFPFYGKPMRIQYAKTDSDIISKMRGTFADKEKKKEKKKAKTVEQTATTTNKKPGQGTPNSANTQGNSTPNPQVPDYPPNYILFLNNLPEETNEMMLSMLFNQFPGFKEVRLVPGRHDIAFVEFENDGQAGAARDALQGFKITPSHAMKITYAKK
Target,log2 fold change [1],log2 fold change [2],log2 fold change [3],log2 fold change [4],log2 fold change [5],log2 fold change [6],log2 fold change [7],log2 fold change [8],log2 fold change [9],log2 fold change [10]
ST6GAL1 (UniProt P15907),-0.064,-0.189,-0.005,0.037,0.073,0.014,0.001,0.018,0.083,0.002
TIAL1 isoform 2 (UniProt Q01085),0.008,-0.039,0.023,-0.014,0.006,-0.048,-0.023,0.046,-0.054,0.01
SLC27A1 (UniProt Q6PCB7),0.116,0.123,0.016,-0.099,0.05,,-0.084,0.112,0.062,0.06
SRSF9 (UniProt Q13242),-0.11,0.058,-0.539,0.389,-0.142,0.4,,-0.048,0.26,-0.255
SNRPB2 (UniProt P08579),-0.014,0.02,-0.024,0.008,-0.017,0.026,-0.008,-0.048,-0.01,0.027
TANGO6 (UniProt Q9C0B7),0.006,-0.123,-0.022,0.366 (active),0.087,,-0.124,0.078,-0.004,-0.085
TJP1 (UniProt Q07157),0.004,-0.016,0.044,-0.06,0.076,-0.124,0.064,0.061,-0.01,0.026
SPECC1 (UniProt Q5M775),-0.104,-0.085,-0.02,0.045,0.014,-0.18,0.007,-0.036,0.137,-0.079
SMARCA4 (UniProt P51532),0.216,0.01,0.036,0.188,0.065,0.042,,-0.064,0.085,-0.248
SUMO1 (UniProt P63165),-0.125,0.06,-0.045,0.176,-0.137,0.064,0,-0.039,-0.038,0.039
STOM (UniProt P27105),0.086,-0.005,-0.035,0.182,0.011,0.268,-0.015,0.01,-0.006,-0.29
SLC38A2 (UniProt Q96QD8),0.031,0.028,0.075,-0.075,0.068,,-0.009,0,-0.03,-0.049
TCOF1 isoform 4 (UniProt Q13428),-0.008,-0.053,0.021,-0.016,-0.029,0.042,0.002,-0.047,0.013,-0.01
SRSF10 (UniProt O75494),-0.176,0.153,-0.539,0.259,-0.139,0.183,0.095,0.036,0.222,-0.172
SNX2 isoform 2 (UniProt O60749),0.135,-0.145,0.071,0.108,0.015,,,-0.029,0.17,
SUN1 isoform 9 (UniProt O94901),-0.03,-0.067,-0.005,0.006,-0.059,-0.052,-0.047,-0.017,0.089,-0.324 (active)

Target,log2 fold change [1],log2 fold change [2],log2 fold change [3],log2 fold change [4],log2 fold change [5],log2 fold change [6],log2 fold change [7],log2 fold change [8],log2 fold change [9],log2 fold change [10]
SRXN1 (UniProt Q9BYN0),0.009,-0.295,0.09,-0.091,,0.01,-0.086,,0.076,-0.16
SLC29A3 (UniProt Q9BZD2),0.014,-0.559 (active),-0.098,0.078,0.069,,0.097,0.055,0.015,-1.02 (active)
TBC1D15 isoform 3 (UniProt Q8TC07),-0.012,-0.275,-0.032,0.036,-0.031,-0.191,0.061,0.064,0.017,-0.154
SLC35A1 (UniProt P78382),-0.017,0.056,0.044,-0.196,-0.005,,-0.036,0.074,-0.039,0.04
SMAP2 (UniProt Q8WU79),0.04,0.097,0.015,0.04,0.02,-0.011,0.058,0.096,-0.047,-0.006
STK4 (UniProt Q13043),0.009,-0.01,0.032,0.036,0.068,0.043,-0.021,-0.004,-0.008,-0.03
SRSF7 (UniProt Q16629),-0.096,0.008,-0.311,0.045,-0.093,0.319,-0.005,-0.025,0.073,-0.089
TFRC (UniProt P02786),0.026,-0.283 (active),0.012,-0.018,0.047,-0.011,-0.01,-0.023,-0.012,-0.059
STEAP3 isoform 2 (UniProt Q658P3),0.065,-0.003,0.022,-0.013,0.054,-0.032,-0.006,0.012,0.003,-0.159
SNX1 (UniProt Q13596),-0.134,-0.247,0.028,-0.025,-0.214,-0.319 (active),-0.054,0.049,-0.009,-0.252
TBC1D20 isoform 3 (UniProt Q96BZ9),0.039,-0.121,0.088,0.036,,-0.078,,,0.05,0.113
SYNE2 isoform 2 (UniProt Q8WXH0),0.209,-0.009,,0.429,0.214,0.521 (active),-0.053,0.06,0.046,-0.08
SMARCB1 (UniProt Q12824),0.024,-0.128,,0.284,0.241,0.49,0.252,0.097,0.049,
SMARCA5 (UniProt O60264),-0.004,-0.073,0.273,0.161,0.025,-0.045,0.154,0.127,-0.052,-0.012
TMBIM6 isoform 2 (UniProt P55061),-0.066,-0.451 (active),0.033,-0.049,0.046,,-0.066,-0.03,-0.053,-0.407
SLC38A7 (UniProt Q9NVC3),-0.018,-0.449,0.045,-0.009,,-0.412,0.052,,0.035,-0.842 (active)
